High-throughput results: PubChem, National Center for Advancing Translational Sciences (NCATS)
TDP1 cell noCPT = qHTS for Inhibitors of human tyrosyl-DNA phosphodiesterase 1 (TDP1): qHTS in cells in absence of CPT | 420,000 compounds, 15% hits | Potency, µM (top dose mostly 46.2 µM), most hits filed as inhibitors | AID 686978, 2013 | DT40 Tdp1-/- hTDP1 cells, no CPT, ATP luminescence, 48 h; further: nearly all actives have a fitted effect of over 55% in size
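Luminescent ATP content (CellTiter-Glo) served as the growth readout. Knockout chicken DT40 cells expressing human TDP1 were exposed to compounds without camptothecin for a minimum 48 hr at 37 °C.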
ELG1 repair inh = blocks ELG1-dependent DNA repair in HEK293T cells; HEK293T ELG1-luciferase reporter, luminescence, 16 h; DNA damage induced by 5-fluorouridine; Potency, µM (top dose mostly 46.1 µM), usual class: inhibitors; 330,000 compounds, 2.3% hits; further: nearly all actives have a fitted effect of over 55% in size
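HEK293T cells expressing luciferase-tagged ELG1 (2,000/well) received 5-Fluorouridine plus compound or DMSO for 16 hr at 37 °C. Luciferase was read by ONE-Glo luminescence after 30 min at room temperature.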
DT40 TDP1 CPT = growth inhibition of DT40 Tdp1-/-;hTDP1 cells with camptothecin (screen for TDP1 inhibitors). AID 686979. chicken DT40 Tdp1-/-;hTDP1 cells + 20 nM CPT, ATP luminescence, 48 h. 420,000 compounds, 12% hits. Potency, µM (titrated, usually from 46.2 µM), actives largely listed as inhibitors; further: nearly all actives have a fitted effect of over 55% in size
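Chicken DT40 Tdp1-/- cells stably complemented with human TDP1 were seeded at 400 cells/well in medium containing 20 nM camptothecin, exposed to pin-transferred compounds, and grown at 37 °C for at least 48 hr. Viability was read as ATP luminescence.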
IL-1B inflam inh = inhibitors of inflammasome signaling (IL-1 beta secretion) | THP-1 LPS/ATP IL-1B secretion, AlphaLISA, 16 h; active compounds read low | activity change, % at 57.5 µM | 360,000 compounds, 4.7% hits; in the data active means activity change below about -50%; inconclusive means mostly about -30% to -49%
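THP-1 cells pretreated 1 hr with compounds (up to 57.5 uM final), then stimulated with LPS (250 ng/mL final) plus ATP (1.25 mM final); secreted IL-1B measured by AlphaLISA after 16 hr, decreased signal indicating inhibition.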
HT1080 IDH1KD tx = toxicity to HT-1080 IDH1 knockdown cells (counter line); HT-1080 IDH1 knockdown viability, ATP luminescence, 48 h; Potency, µM (doses to about 46.1 µM), hits mostly cytotoxic; 360,000 compounds, 2% hits; AID 686971
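Cytotoxicity counter-line: IDH1KD HT-1080, 48 h, CellTiter-Glo. Curves classed by r2, magnitude and activity.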
HT1080NT lethal = kills 2HG-producing HT-1080-NT fibrosarcoma cells. HT-1080-NT fibrosarcoma viability, CellTiter-Glo ATP luminescence, 48 h. Potency, µM (doses to about 46.1 µM), most hits filed as cytotoxic. 360,000 compounds, 1.6% hits. AID 686970;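 further: NT is the 2HG producing partner of a matched IDH1 knockdown line; nearly all actives have a fitted effect of over 55% in size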
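Toxicity toward the 2HG-producing NT line was scored as %Activity, normalised to DMSO and no-cell wells, from CellTiter-Glo luminescence after 48 hours' treatment.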
A number is an active result; n = inactive; u = inconclusive; x = no result shown; ! = a repeat was not active. An excerpt weighted towards active compounds, which were near 19% of everything screened. Unless noted, the call rests on the fitted dose curve; in most records, active means well fitted curve in the direction sought with a large enough effect; inconclusive means small, poorly fitted or top-dose-only effect, or another doubt; inactive means no such curve, though single readings can be large; an effect the other way counts as inactive or inconclusive.

SMILES	TDP1 cell noCPT	ELG1 repair inh	DT40 TDP1 CPT	IL-1B inflam inh	HT1080 IDH1KD tx	HT1080NT lethal
CC1CCN(S(=O)(=O)c2ccc(C(=O)Nc3nnc(C4CC4)o3)cc2)CC1	u	n	18µM	n	u	n
CCOC(=O)c1ccc(-c2ccc(/C=C(\C#N)C(=O)Nc3ccc(C)cc3OC)o2)cc1	n	x	n	x	x	x
CC1(C(=O)Nc2ccc3c(c2)OCCO3)CN(S(C)(=O)=O)CC(=O)N1C1CCCCCC1 (stereo not given)	n	x	n	n	n	n
C[C@]12CCC(=O)C=C1CC[C@@H]1[C@@H]2[C@@H](O)C[C@@]2(C)[C@H]1CC[C@]2(O)C(=O)CO	u	u	n	-58!	u	n
Cc1ccc(N2CCN(C(=O)CCS(=O)(=O)c3cc4c(cc3Cl)NC(=O)CO4)CC2)c(C)c1	21µM	x	23µM	x	x	x
Cn1nnnc1SCC(=O)Nc1nc(-c2ccccc2)c(-c2ccccc2)o1	u	u	u	n	n	n
COc1cc(NC(=O)c2cccc(S(=O)(=O)N3CCCCC3)c2)cc(OC)c1OC	u	n	23.1µM	n	n	n
CC(C)CN(C(=O)C1CSC2(C)CCC(=O)N12)c1c(N)n(Cc2ccccc2)c(=O)[nH]c1=O (stereo not given)	n	n	n	n	n	n
Cc1ccc(NC(=O)N2CCN(C)c3ncccc32)cc1C	n	x	n	x	x	x
Cc1cccc(C(=O)N2CCC(N3CCN(Cc4ccc(F)cc4)C(=O)C3=O)CC2)c1	n	x	n	x	x	x
Cc1cccc2cc(CN(Cc3nnnn3C3CCCC3)C3CCCCC3)c(=O)[nH]c12	u	x	21µM	n	n	n
Cc1nn(CC(=O)NC(C)c2ccccc2)c(=O)c2cc3occc3n12 (stereo not given)	n	x	n	x	x	x
O=c1cccc2n1Cc1cc3ccccc3nc1-2	u	u	u	n	n	n
CCN(CC)S(=O)(=O)c1cc(NC(=O)Cc2ccc(S(=O)(=O)N3CCOCC3)s2)ccc1Cl	13µM	x	21µM	n	u	n
CCCn1c(=O)c(C(=O)NC(C)c2ccccc2)c(O)c2ccccc21 (stereo not given)	25.9µM	n	u	n	n	n
CN(C)c1ccc(CC2CCc3ccccc32)cc1 (stereo not given)	n	x	u	x	x	x
CC(=O)Nc1cccc(C(=O)Nc2ccc(S(=O)(=O)N3CCCCC3)cc2)c1	14.6µM	n	u	n	n	n
CCOc1ccc(N2C(=O)CC(Sc3n[nH]c(-c4ccccc4)n3)C2=O)cc1 (stereo not given)	7.3µM	n	7.3µM	n	n	n
CCCCN(CC)C(=O)c1ccc2c(c1)NC(=O)c1ccccc1S2	n	x	n	x	x	x
CCC(CCc1ccccn1)C(=O)c1ccccc1 (stereo not given)	n	x	n	n	n	n
CC(C)(C)c1ccc(OCCCCCCN2CCNCC2)cc1	8.2µM	x	18µM	-80	23µM	u
CCOc1ccc2nc(N3C(=O)/C(=C/c4ccc(Cl)cc4)NC3=S)sc2c1	10µM	n	u	n	n	n
Cc1cc(=O)n(C(C)Cc2ccccc2)n1C(C)Cc1ccccc1 (stereo not given)	n	x	u	n	n	n
COc1ccc(C(=O)N2CCC(C(N)=O)CC2)cc1S(=O)(=O)N1CCCC1	n	n	n	n	n	n
CN(C)S(=O)(=O)c1ccc(C(=O)OCC2CCCO2)cc1 (stereo not given)	n	n	n	n	n	n
SMILES	TDP1 cell noCPT	ELG1 repair inh	DT40 TDP1 CPT	IL-1B inflam inh	HT1080 IDH1KD tx	HT1080NT lethal
COC[C@H](NS(=O)(=O)c1ccc(Br)cc1F)[C@@H](O)c1ccccc1	u	x	u	n	n	n
Cc1occc1-c1nnc(SCC(=O)c2c(N)n(Cc3ccccc3)c(=O)n(C)c2=O)n1C	n	n	n	n	n	n
O=[N+]([O-])c1nn(-c2ccc3c(c2)OCCO3)n(O)c1=NC1CCCC1	u	u	18µM	u	n	n
CCOC(=O)N1CCC(NC(=O)c2cnn3c(C(F)(F)F)cc(-c4cccc(OC)c4)nc23)CC1	16.4µM	n	13µM	n	n	n
CC(C)CN(CC(C)C)C(=O)COn1nnc2ccc(S(=O)(=O)N3CCOCC3)cc21	u	u	n	n	n	n
CCOC(=O)C1=C(C)Nc2ccccc2N=C1NC(=O)c1cc(C)on1	n	u	n	n	n	n
CC(C)(C)[C@H]1C=C(C(=O)O)O[C@@H](OCc2ccc(CO)cc2)C1	n	x	n	n	n	n
Nc1ccccc1/C=C/c1ccccc1N	u	x	n	n	n	n
CCOC(=O)/C=C/C(=O)Nc1ccc(S(=O)(=O)N2CCc3ccccc32)cc1	15µM	n	23µM	u	n	n
O=S(=O)(c1ccccc1)N1N=C(c2cccs2)CC1c1ccc(F)cc1 (stereo not given)	u	n	u	n	n	n
CC(=O)c1c(C)[nH]c(C(=O)OCc2csc(CC(=O)Nc3ccccc3C)n2)c1C	9.2µM	13µM	18µM	n	n	n
COc1ccc(Cl)cc1C1=NOC2(CCC2)C(=O)N1Cc1ccc(NC(C)=O)cc1	u	x	u	n	n	n
CC(C)(C)n1nnnc1C(c1ccccc1)N1CCN(c2ncccc2C(F)(F)F)CC1 (stereo not given)	25.9µM	x	18.4µM	n	n	n
CCc1cc(C(=O)Nc2cc(S(=O)(=O)N(CC)CC)ccc2N2CCOCC2)sc1C	u	u	20.6µM	n	n	n
COc1cccc(-c2cncnc2NCc2cnc(C)cn2)c1	3.66µM	x	4.61µM	x	x	x
CC(C)c1ccc(OCc2cc(=O)n3c(-c4ccccc4)csc3n2)cc1	26µM	x	u	x	x	x
Nc1ccc(S(=O)(=O)Nc2ccccc2)cc1	n	x	n	x	x	x
CCCCN(CCCNC(=O)C1CCN(C(=O)c2cc3sccc3n2C)CC1)Cc1ccccc1	u	n	u	u	u	18µM
Cc1nc(C(=O)O)cc([N+](=O)[O-])c1C	u	x	n	n	n	n
CCCCOc1ccc(C(=O)N(Cc2ccccc2)C2CCS(=O)(=O)C2)cc1 (stereo not given)	u	n	u	n	n	n
Cc1ccc(S(=O)(=O)N(C)CC(=O)N/N=C/c2ccc(C)o2)cc1	n	n	u	n	n	n
CCOC(=O)CCCCC(=O)c1[nH]c(=O)[nH]c1CSCCO	n	n	n	-84	u	n
Cc1ccc(N(Cc2cc(=O)[nH]c3ccccc23)C(=O)CCl)c(C)c1	15µM	u	15µM	-105	5.2µM	4.6µM
CCn1c(Sc2ccc([N+](=O)[O-])cn2)nnc1-c1ccco1	2.1µM	n	1.6µM	-82	18µM	12µM
